HP1b chromo inh – blocks HP1-beta chromodomain binding to methylated histone tails. AlphaScreen HP1-beta / biotin-H3K9me3 peptide binding. P83916. Potency, µM (series often up to 114 µM), inactives show at the highest dose activity change, negative = inhibition, usual class: inhibitors. 390,000 compounds, 0.56% hits; also: nearly all actives have a fitted effect of over 70% in size
Target sequence (P83916 whole entry, looked up): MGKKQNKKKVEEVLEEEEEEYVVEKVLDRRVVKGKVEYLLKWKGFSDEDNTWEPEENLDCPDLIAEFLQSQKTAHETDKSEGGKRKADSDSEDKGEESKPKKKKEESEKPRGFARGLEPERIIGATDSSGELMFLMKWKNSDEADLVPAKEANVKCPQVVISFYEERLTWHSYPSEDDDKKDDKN
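Compound inhibition of the preformed complex between 50 nM HP1-beta and 50 nM biotinylated H3K9me3 peptide was read by AlphaScreen. Buffer was PBS pH 7.4 with 0.01% Tween-20. Incubations ran 30 min at room temperature, with 10 ug/mL donor/acceptor beads.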
Sfp PPTase inh – Sfp phosphopantetheinyl transferase inhibition | 310,000 compounds, 3.5% hits | AID 1490 | Potency, µM, for the others: largest response in the series, negative = inhibition, most hits filed as inhibitors | Q9F4F7 | Biochemical Sfp PPTase activity, qHTS;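 also: the enzyme is Sfp with the accession as filed and its product quenches rhodamine fluorescence; 0% = enzyme reaction without inhibitor and -100% = no enzyme wells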
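Reaction rates are the 30-min fluorescence difference (ex 525, em 598 nm) in wells containing 15 nM Sfp, 5 uM rhodamine-CoA and 12.5 uM BHQ-2-YbbR at pH 7.6 with 10 mM MgCl2.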
G9a inh – inhibitors of human histone lysine methyltransferase G9a | G9a H3K9 monomethylation, AlphaScreen, 2 h | Q96KQ7 | Potency, µM (highest dose often 102 µM), for the others: at the top dose activity, negative = inhibition, hits mostly inhibitors | AID 504332 | 350,000 compounds, 8.8% hits; also: % is scaled to controls: 0 for no effect and ±100 for the full control effect; nearly all actives have a fitted effect of over 75% in size
Target sequence (Q96KQ7 913-1193 limits assumed): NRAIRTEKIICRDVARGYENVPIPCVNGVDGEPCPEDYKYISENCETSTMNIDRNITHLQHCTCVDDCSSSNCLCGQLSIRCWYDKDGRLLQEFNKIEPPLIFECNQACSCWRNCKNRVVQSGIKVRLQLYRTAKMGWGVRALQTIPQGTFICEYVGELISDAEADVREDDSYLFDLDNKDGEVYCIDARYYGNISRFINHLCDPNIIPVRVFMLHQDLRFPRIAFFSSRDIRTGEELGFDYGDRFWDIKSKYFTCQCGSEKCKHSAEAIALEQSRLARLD
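Step 1: enzyme (final 20 nM) with compound, 15 min RT. Step 2: substrate peptide 500 nM and SAM 20 uM, 2 h RT. Step 3: anti-H3K9me1 antibody and AlphaScreen beads, 10 min, then plate read.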
JMJD2A Tudor inh – JMJD2A Tudor domain (human) inhibition. O75164. AlphaScreen JMJD2A-Tudor / H3K4me3 peptide binding. Potency, µM (highest dose often 114 µM), without a hit: top-dose activity change, negative = inhibition, usual class: inhibitors. 390,000 compounds, 4.4% hits; also: % is scaled to controls: 0 for no effect and ±100 for the full control effect; nearly all actives have a fitted effect of over 50% in size
PLK1 PBD inh – blocks phosphopeptide binding to human PLK1 polo-box domain; P53350; Plk1 PBD binding of FITC phosphopeptide, fluorescence polarization; Potency, µM, for inactives: max response, negative = inhibition, actives largely listed as inhibitors; 360,000 compounds, 2.8% hits; also: series mostly up to about 57 µM; % is scaled to controls: 0 for no effect and ±100 for the full control effect; nearly all actives have a fitted effect of over 65% in size
BAZ2B block – BAZ2B (human) inhibition | AlphaScreen BAZ2B-H3K14Ac peptide displacement | Potency, µM (doses to about 114 µM), for the others: at the highest dose activity change, negative = inhibition, usual class: inhibitors | 360,000 compounds, 4.4% hits | Q9UIF8; also: % is scaled to controls: 0 for no effect and ±100 for the full control effect; nearly all actives have a fitted effect of over 60% in size
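Compounds, titrated to a top concentration of 110 uM, were incubated 30 min at room temperature with preformed BAZ2B/acetyl-K14 H3 peptide complex (50 nM each). Proximity signal was measured by AlphaScreen after 20 min with beads.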
* = called active by the depositor; u = inconclusive; x = no result given; [ ] = remark or other dose. Compounds with a hit are over-represented: about 12% of the library has one in this group of screens. Calls follow the shape of the dose curve; as a rule, active = well fitted curve in the direction sought with a large enough effect; inconclusive = small, poorly fitted or top-dose-only effect, or another doubt; inactive = no such curve, though single readings can be large; an effect the other way counts as inactive or inconclusive. Potency is read from the fitted curve at half-maximal effect.

SMILES	HP1b chromo inh	Sfp PPTase inh	G9a inh	JMJD2A Tudor inh	PLK1 PBD inh	BAZ2B block
O=C(CSc1nnc2sc3ccccc3n12)c1ccco1	25%	-6%	10µM*	-19%	u	-1%
O=C(NC1CCCCCC1)c1ccc(Br)o1	29%	11%	-17%	-1%	-8%	0%
CC(=O)Nc1nnc(SCc2cc(=O)c3cc(C)ccc3[nH]2)s1	8%[57 µM]	x	13%[59 µM]	u	x	u
CC(=O)c1ccc(NC(=O)COC(=O)c2ccccc2N=Nc2ccc(N(C)C)cc2)cc1	32µM*	13%	13µM*	13µM*	0%	5µM*
S=C(Nc1cccc(Br)c1)c1ccccc1	-19%	3%	u	-25%	13µM*	u
O=C(N/N=C\c1ccccn1)c1ccccc1O	32%	u	43%	u	-11%	-1%
COC(=O)C1=C(NC(=O)c2ccc(Br)cc2)CCS1	37%	-26%	22%	-12%	0%	-13%
NC(=O)c1c(NC(=O)C(=O)N2CCOCC2)sc2c1CCC2	42%	-1%	-11%	-6%	0%	-25%
O=C(CSc1ncccc1C(=O)O)c1ccccc1	51%	u	u	u	-7%	x
C=CCN1/C(=C2/SC(=S)N(C)C2=O)Sc2ccccc21	x	-12%	40µM*	x	x	u
COC(=O)C1C(=O)C(C(=O)/C=C/c2ccco2)C(=O)CC1(C)C (stereo not given)	x	56µM*	x	x	x	x
CCN(CC)CCN(C(=O)C1=COCCO1)c1nc2c(OC)ccc(OC)c2s1	17%	-13%	45µM*	-17%	0%	-21%
O=C1/C(=C\c2c(NCCOCCO)nc3ccccn3c2=O)SC(=S)N1Cc1ccco1	-2%	40µM*	40µM*	-23%	36%	u
O=C(CC1C(=O)NCCN1Cc1cccc(F)c1F)NCCCC1CCCC1 (stereo not given)	39%	3%	50µM*	-11%	-19%	-19%
O=C(/C=C/c1ccc(Cl)cc1)NC(=S)Nc1ccc(N2CCOCC2)c(Cl)c1	u	u	22µM*	u	19µM*	5%
O=C(COc1ccccc1)Nc1nnc(S(=O)(=O)N2CCCC2)s1	46%	5%	8.9µM*	u	-15%	u
CCC(C)c1ccccc1N1CC(C(=O)Nc2ccc(N3CCOCC3)cc2)CC1=O (stereo not given)	0%	x	2%[2.33 µM]	-28%	-5%	7%
O=C(Cc1c[nH]c2ccccc12)NCc1ccc(Cl)cc1Cl	-22%	0%	1%[59 µM]	u	30µM*	-37%
C[N+]12CCCC[C@@H]1CCC(=C(c1cccs1)c1cccs1)C2 (stereo not given in full)	x	-5%	-29%[12.7 µM]	x	x	x
CCOc1cc(CNc2ccc(O)cc2)cc(Cl)c1OCc1ccccc1	35µM*	x	u	45µM*	x	28µM*
Clc1ccc(Cn2cc3c(n2)-c2cc4ccccc4n2C3)cc1	37%[57 µM]	x	x	4%[57.1 µM]	x	x
CC(=O)c1ccc(N2Cc3ccccc3C3(CCOCC3)C2=N)cc1	37%	13%	56µM*	-5%	2%	-25%
COc1ccc(-c2nc3cnc(N4CCNCC4)nc3n(C3CC3)c2=O)cc1	x	29%	-7%[12.7 µM]	x	x	x
CCOc1ccc2c(c1)c(N=NC(N)=S)c(O)n2C	46%	-12%	4%[59 µM]	-12%	-2%	-19%
Cc1ccc(C(=O)Nc2nnc(CC(=O)N/N=C/c3ccncc3)s2)cc1	23%	-24%	35µM*	u	-30%	u
SMILES	HP1b chromo inh	Sfp PPTase inh	G9a inh	JMJD2A Tudor inh	PLK1 PBD inh	BAZ2B block
CC(=O)c1ccc(S(=O)(=O)N2Cc3ccccc3CC2C(=O)O)cc1 (stereo not given)	0%	6%	40µM*	18µM*	u	u
COc1ccc(-c2sc(Nc3ccccc3)n[n+]2-c2ccc(F)cc2)c(C)c1C	-3%	-3%	u	u	4%	u
CCCNC(=O)C(Cc1ccc(I)cc1)NC(=O)C1CC1 (stereo not given)	68%	x	-4%[0.501 µM]	-5%	-7%	3%
CCN(C(=O)c1ccncc1)c1c(N)n(Cc2ccccc2)c(=O)[nH]c1=O	21%	x	u	-6%	-4%	-4%
CC(C)[C@H](NC(=O)c1ccc(F)cc1)C(=O)NC1=NCCS1	19%	16%	7%	18µM*	0%	0%
Cc1ccc(-n2c(SCC(=O)Nc3ccc(N4CCOCC4)cc3)nc3ccccc3c2=O)cc1	40%	u	12%[59 µM]	-4%	-6%	-28%
COc1ccc(/C=N/NC(=O)c2ccccc2Cl)cc1CSc1nc2ccccc2s1	10%	12%	19%[12.7 µM]	-23%	-8%	1%
CC1(C)Cc2ccccc2C(NNC(=O)c2ccc(Br)o2)=N1	26%	x	x	-15%	-5%	x
COc1ccc(Cc2nnc(NS(=O)(=O)c3ccccc3)s2)cc1	3%	-2%	-38%	-9%	u	0%
O=C(O)c1cc(O)c2c(c1)[C@@H]([C@H]1c3cc(C(=O)O)cc(O)c3C(=O)c3c(O[C@@H]4O[C@H](CO)[C@@H](O)[C@H](O)[C@H]4O)cccc31)c1cccc(OC3O[C@H](CO)[C@@H](O)[C@H](O)[C@H]3O)c1C2=O (stereo not given in full)	-76%	x	1.3µM*	0.32µM*	0.84µM*	0.79µM*
Cc1ccccc1NC(=S)N(CCN(C)C)C(C)c1ccco1 (stereo not given)	8%	19%	2%[59 µM]	-8%	-7%	-4%
O=C(CC12CC3CC(CC(C3)C1)C2)NC1CC1	36%	x	x	12%	1%	x
CCOC(=O)CCNCc1ccc(OC)c(OC)c1	14%	-2%	5%[12.7 µM]	-15%[11.4 µM]	24µM*	3%
Cc1c(NC(=O)OCCNC(=O)Nc2ccccc2)sc(=S)n1C	-22%	-24%	u	-8%	u	-3%
O=C1c2ccccc2NC(c2cccc(O)c2)N1O (stereo not given)	49%	-13%	45µM*	4%	0%	-16%
Cn1cc(C(=O)CCl)c2ccccc21	43%	1%	-8%[0.501 µM]	-14%	24µM*	4%
CCN(CC)C(=O)Cn1cc(S(=O)(=O)CC(=O)Nc2ccc(C(N)=O)cc2)c2ccccc21	37%	5%	45µM*	-20%	-15%	-23%
Cc1cc2c(s1)c1cnn(Cc3c(F)c(F)c(C)c(F)c3F)c(=O)c1n2C	x	x	x	-27%	x	x
Cc1[nH]c2ccccc2c1-c1nc(N)sc1C	7%	-1%	71µM*	-23%	u	u
CC(C)(C)OC(=O)N1CCC(c2c(C(=O)NCCN3CCCC3)cnn2-c2ccc(Cl)cc2)CC1	11%	x	-7%[59 µM]	-14%	x	11%[57.1 µM]

Assay outcomes from PubChem BioAssay.
